Laboratory results reported in PubChem BioAssay (NCATS).
Inconclusive results are not listed. Active and inactive are the calls of the source. Unless noted, calls follow the shape of the dose curve; as a rule, active = well fitted curve in the direction sought with a large enough effect; inconclusive = small, poorly fitted or top-dose-only effect, or another doubt; inactive = no such curve, though single readings can be large; an effect the other way counts as inactive or inconclusive.

What was measured:
[1] = qHTS assay for small molecule disruptors of the mitochondrial membrane potential - 5 hr assay (AID 651755; calls by dose curve; also: % is scaled to controls: 0 for no effect and ±100 for the full control effect; nearly all actives have a fitted effect of over 40% in size); details: JC-1-type ratio dye; series mostly up to 92.2 µM
Outline: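 Seed HepG2 overnight, add compound, incubate 5 hr at 37C and 5% CO2, stain 30 min with Mito-MPS, then measure monomer (490/535 nm) and aggregate (540/590 nm) fluorescence.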

[2] = target: Tumor necrosis factor (Homo sapiens) (UniProt P01375); assay: qHTS assay to identify small molecules that stimulate Tumor Necrosis Factor-alpha (TNF-alpha) secretion (AID 651757; active = well fitted curve in the direction sought with a large enough effect in the signal ratio; the % refers to the signal ratio; also: 0% is about no effect); details: Human cells, HTRF 665/615 ratio; series mostly up to 92.2 µM
Chain of Tumor necrosis factor (Homo sapiens) (P01375 whole entry, looked up): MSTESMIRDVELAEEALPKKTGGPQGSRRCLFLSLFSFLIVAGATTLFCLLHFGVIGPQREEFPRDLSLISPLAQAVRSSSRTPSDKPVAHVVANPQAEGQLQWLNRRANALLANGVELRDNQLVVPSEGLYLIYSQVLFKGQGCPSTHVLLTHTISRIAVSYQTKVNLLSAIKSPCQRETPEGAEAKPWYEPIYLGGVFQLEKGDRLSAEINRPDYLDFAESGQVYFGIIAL
Outline: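 Secreted TNF-alpha quantified by TR-FRET sandwich of two labeled anti-TNF-alpha antibodies, incubated 3 hr at room temperature. Preceded by 17 hr, 37 C compound treatment of THP-1 cells at 3000 cells/well.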

[3] = qHTS assay to identify small molecules that stimulate interleukin-8 (IL-8) secretion (AID 651758; active = well fitted activation curve with a large enough effect in the signal ratio; the % refers to the signal ratio; also: 0% is about no effect); details: HTRF ratio (665/615); series mostly up to 92.2 µM
Outline: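 Quantitative HTS in THP-1 monocytic cells at 2000 cells per well, with 16 hrs compound incubation at 37 C. IL-8 in the medium was then quantified by HTRF immunoassay, read after 1-3 hrs at room temperature.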

[4] = target: Nuclear receptor ROR-gamma (Homo sapiens) (UniProt P51449); assay: qHTS assay for small molecule antagonists of the retinoid-related orphan receptor gamma (ROR-gamma) signaling pathway (AID 651802); details: ROR-gamma antagonist cell reporter assay; series mostly up to 92.2 µM;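 also: CHO cells with doxycycline-induced ROR-gamma expression; luciferase reporter luminescence driven by ROR response element; % is scaled to controls: 0 for no effect and ±100 for the full control effect; nearly all actives have a fitted effect of over 60% in size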
Chain of Nuclear receptor ROR-gamma (Homo sapiens) (P51449 whole entry, looked up): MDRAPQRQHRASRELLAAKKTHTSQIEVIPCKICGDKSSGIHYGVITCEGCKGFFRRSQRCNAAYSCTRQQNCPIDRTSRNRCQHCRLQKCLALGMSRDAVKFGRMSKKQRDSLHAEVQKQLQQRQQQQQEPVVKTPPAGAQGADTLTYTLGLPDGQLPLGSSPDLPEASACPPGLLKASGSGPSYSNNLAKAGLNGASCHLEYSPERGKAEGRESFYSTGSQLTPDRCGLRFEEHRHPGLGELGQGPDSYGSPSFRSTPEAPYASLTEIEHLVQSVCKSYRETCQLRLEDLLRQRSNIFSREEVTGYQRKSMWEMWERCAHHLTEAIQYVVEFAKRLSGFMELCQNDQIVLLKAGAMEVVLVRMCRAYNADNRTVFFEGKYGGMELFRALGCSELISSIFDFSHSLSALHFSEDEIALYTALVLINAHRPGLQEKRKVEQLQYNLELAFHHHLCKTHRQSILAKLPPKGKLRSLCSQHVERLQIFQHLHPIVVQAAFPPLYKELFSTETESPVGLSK
Outline: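 Luminescence (One-Glo, 30 min RT) measured 16 h after compound addition and doxycycline induction at 37C. Reporter: RORE-luciferase under TET-inducible ROR-gamma in CHO cells.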

[5] = qHTS assay for small molecule agonists of the antioxidant response element (ARE) signaling pathway measured by Nrf2-dependant transcriptional activity (AID 720636; active = well fitted curve in the direction sought with a large enough effect in the repeat runs; an effect the other way counts as inactive or inconclusive;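 also: HepG2 cells with an ARE-driven luciferase reporter; % of control where 0% means no effect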); details: ARE-luc HepG2, Nrf2 luciferase reporter, 16 h; series mostly up to 92.4 µM
Outline: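 In HepG2 cells engineered with an Nrf2-responsive luciferase gene, ARE induction was quantified as luminescence after 16 hr compound treatment at 37 C.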

[6] = qHTS assay for small molecule antagonists of the retinoid-related orphan receptor gamma (ROR-gamma) signaling pathway - cell viability counter screen (AID 720652; active = well fitted curve in the direction sought with a large enough effect in the repeat runs; an effect the other way counts as inactive or inconclusive;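 also: CHO reporter cells with doxycycline-induced ROR-gamma expression; compound exposure lasted 16 hr before ATP read; % is scaled to controls: 0 for no effect and ±100 for the full control effect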); details: RORgamma reporter cell line viability counter screen; series mostly up to 92.2 µM
Outline: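 Cytotoxicity counter screen: intracellular ATP (CellTiter-Glo luminescence) measured in the doxycycline-induced CHO RORE-luciferase reporter line after 16 hr compound exposure at 37 C, 5% CO2.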

[7] = qHTS assay for cell viability of HEK293 cells (AID 743288); details: ATP luminescence (CellTiter-Glo), 18 h, stronger effect = lower value; also: % is scaled to controls: 0 for no effect and ±100 for the full control effect; nearly all actives have a fitted effect of over 50% in size
Outline: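 Viable-cell counts were inferred from luciferase-based ATP content in HEK293 cells seeded at 2,000/well, pre-incubated ≥5 h, then dosed with DMSO-solubilised compounds for 18 h at 37 C.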

[8] = qHTS assay for environmental chemicals that activate the Aryl hydrocarbon Receptor (AhR) signaling pathway (AID 651777); details: 1A2-DRE human hepatoma cells, luciferase, 24 h; activation: stronger effect = higher value; also: % of control where 0% means no effect; nearly all actives have a fitted effect of over 15% in size
Outline: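 Measured luciferase activity, read 30 min after One-Glo addition at room temperature, from human hepatoma cells bearing a dioxin response element–CYP1A2 promoter reporter and exposed to compound for 24 hr at 37 C.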

[9] = target: Peroxisome proliferator-activated receptor alpha (Homo sapiens) (UniProt Q07869); assay: qHTS assay for small molecule agonists of the peroxisome proliferator-activated receptor alpha (PPARalpha) signaling pathway (AID 651778); details: PathHunter PPARalpha complementation, chemiluminescence, 6 h; stronger effect = higher value; also: % of control where 0% means no effect
Chain of Peroxisome proliferator-activated receptor alpha (Homo sapiens) (Q07869 whole entry, looked up): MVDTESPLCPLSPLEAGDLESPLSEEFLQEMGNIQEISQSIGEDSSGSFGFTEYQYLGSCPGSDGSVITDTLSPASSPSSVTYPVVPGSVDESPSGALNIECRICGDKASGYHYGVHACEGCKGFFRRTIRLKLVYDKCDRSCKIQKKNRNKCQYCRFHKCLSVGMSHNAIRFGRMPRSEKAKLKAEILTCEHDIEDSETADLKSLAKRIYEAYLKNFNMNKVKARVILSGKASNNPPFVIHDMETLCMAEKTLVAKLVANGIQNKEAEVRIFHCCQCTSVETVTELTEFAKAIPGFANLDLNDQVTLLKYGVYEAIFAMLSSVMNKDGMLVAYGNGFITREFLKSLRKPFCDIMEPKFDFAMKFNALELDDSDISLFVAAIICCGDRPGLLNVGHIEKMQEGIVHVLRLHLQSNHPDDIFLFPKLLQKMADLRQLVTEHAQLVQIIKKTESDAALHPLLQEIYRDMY
Outline: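 Cells plated at 2,000/well and held overnight at 37 C, 5% CO2, then compound added by pin tool for 6 hr; after PathHunter detection reagent and 60 min at room temperature, chemiluminescence from enzyme complementation was read.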

[10] = qHTS assay for small molecule agonists of the antioxidant response element (ARE) signaling pathway measured by Nrf2-dependant transcriptional activity - cell viability counter screen (AID 720653; active = well fitted curve in the direction sought with a large enough effect in the repeat runs; an effect the other way counts as inactive or inconclusive; also: % is scaled to controls: 0 for no effect and ±100 for the full control effect); details: ARE-bla HepG2 viability, CellTiter-Glo ATP luminescence, 16 h; stronger effect = lower value
Outline: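 ARE-bla HepG2 cells (2,000/well) rested 5 hrs at 37C/5% CO2, then exposed to compounds in DMSO for 16 hrs. Viability was read in the same wells as intracellular ATP by luminescence, 30 min at room temperature after reagent addition.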

CC/C(C)=N/O
inactive: Potency [1] | Potency [2] | Potency [3] | Potency [4] | outcome [5] | Potency [6] | max response [7] 6.15%

c1ccc2[nH]cnc2c1
inactive: Potency [1] | Potency [2] | activation [8] 1.2% | max response [9] -1.28% | Potency [4] | outcome [5] | Potency [6] | max response [10] -6.28% | max response [7] 3.37%

CCCOCC(C)O (stereo unspecified)
inactive: Potency [1] | Potency [2] | activation [8] 1.17% | max response [9] -5.25% | Potency [4] | outcome [5] | Potency [6] | max response [10] 8.24% | max response [7] 2.22%

COc1ccc(N)c(C)c1
inactive: Potency [1] | Potency [2] | activation [8] 1.75% | max response [9] -5.31% | Potency [4] | outcome [5] | Potency [6] | max response [10] -1.87% | max response [7] -3.7%

O=C(O)c1ccccc1C(=O)O
inactive: Potency [1] | Potency [2] | Potency [3] | max response [9] 0.653% | outcome [5] | max response [10] -3.39% | max response [7] -4.91%

CC(CCl)OC(C)CCl (stereo unspecified)
inactive: Potency [1] | Potency [2] | Potency [3] | max response [9] 4.09% | outcome [5] | Potency [6] | max response [10] 6.29% | max response [7] -14.3%

O=C(O)/C=C/C(=O)O
inactive: Potency [1] | Potency [2] | Potency [3] | max response [9] -1.33% | Potency [4] | outcome [5] | max response [10] 17.2% | max response [7] -0.445%

CSCCC=O
inactive: Potency [1] | Potency [2] | activation [8] -0.987% | max response [9] 13.7% | Potency [4] | outcome [5] | Potency [6] | max response [10] -0.733% | max response [7] 1.22%

CCCCCCCCC/C=C/CC1CC(=O)OC1=O (stereo unspecified)
inactive: Potency [1] | Potency [2] | Potency [3] | outcome [5] | Potency [6] | max response [10] -4.85% | max response [7] 0.292%

Cc1c(C(=O)O)cccc1[N+](=O)[O-]
inactive: Potency [1] | Potency [2] | activation [8] 1.63% | max response [9] -0.685% | Potency [4] | outcome [5] | Potency [6] | max response [10] 17.9% | max response [7] 6.06%

CC(C)=C1CCC(C)CC1=O (stereo unspecified)
inactive: Potency [1] | Potency [2] | Potency [3] | max response [9] -4.55% | Potency [4] | outcome [5] | Potency [6] | max response [10] 3.25% | max response [7] 10.3%

CC#N
inactive: Potency [1] | Potency [2] | Potency [3] | max response [9] -2.21% | outcome [5] | Potency [6] | max response [10] -0.353% | max response [7] -9.36%

CC(=O)Nc1ccc(C)cc1
inactive: Potency [1] | Potency [2] | activation [8] -0.295% | max response [9] -1.18% | Potency [4] | outcome [5] | Potency [6] | max response [10] 2.3% | max response [7] -2.69%

CC1(N)CCC(C(C)(C)N)CC1 (stereo unspecified)
inactive: Potency [1] | Potency [2] | Potency [3] | max response [9] 0.74% | Potency [4] | outcome [5] | max response [7] 3.33%

NC(=O)c1cccc([N+](=O)[O-])c1
inactive: Potency [1] | Potency [2] | activation [8] 0.373% | max response [9] 2.42% | Potency [4] | outcome [5] | Potency [6] | max response [10] -9.57% | max response [7] -1.82%

ClCCl
inactive: Potency [1] | Potency [2] | activation [8] 0.008% | max response [9] -6.14% | Potency [4] | outcome [5] | Potency [6] | max response [10] 8.53% | max response [7] -3.33%

Nc1ccccc1[N+](=O)[O-]
inactive: Potency [1] | Potency [2] | activation [8] -0.331% | max response [9] -3.89% | Potency [4] | outcome [5] | Potency [6] | max response [10] -18.4% | max response [7] -7.67%

CCc1ccccc1O
inactive: Potency [1] | Potency [2] | activation [8] -0.147% | max response [9] -2.08% | Potency [4] | outcome [5] | Potency [6] | max response [10] 4.85% | max response [7] -0.782%

Cc1nc2ccc(Cl)cc2[nH]1
inactive: Potency [1] | Potency [2] | activation [8] 3.58% | max response [9] -1.28% | Potency [4] | outcome [5] | Potency [6] | max response [10] -4.37% | max response [7] 5.07%

Cc1cccc2cccnc12
inactive: Potency [1] | Potency [2] | activation [8] -0.26% | max response [9] 3.59% | Potency [4] | outcome [5] | Potency [6] | max response [10] -7.04% | max response [7] -0.0071%

O=[N+]([O-])c1ccc(Cl)cc1Cl
inactive: Potency [1] | Potency [2] | activation [8] -1.71% | max response [9] -1.04% | Potency [4] | outcome [5] | Potency [6] | max response [10] -19.5% | max response [7] 0.0931%

Cc1ccc(C)c([N+](=O)[O-])c1
inactive: Potency [1] | Potency [2] | activation [8] 0.781% | max response [9] -2.55% | Potency [4] | outcome [5] | Potency [6] | max response [10] -4.07% | max response [7] 4.94%

CCNS(=O)(=O)c1ccc(C)cc1
inactive: Potency [1] | Potency [2] | activation [8] -1.7% | max response [9] -3.34% | Potency [4] | outcome [5] | Potency [6] | max response [10] -1.66% | max response [7] -4.78%

CCCC(C)CO (stereo unspecified)
inactive: Potency [1] | Potency [2] | activation [8] -0.17% | max response [9] -5.48% | Potency [4] | outcome [5] | Potency [6] | max response [10] 13.6% | max response [7] -5.68%

O=C1CCC(=O)O1
inactive: Potency [1] | Potency [2] | activation [8] -1.39% | max response [9] 3.38% | Potency [4] | outcome [5] | Potency [6] | max response [10] -3.63% | max response [7] -3.25%

C=C(C)OC(C)=O
inactive: Potency [1] | Potency [2] | activation [8] -1.07% | max response [9] -3.39% | Potency [4] | outcome [5] | Potency [6] | max response [10] 7.41% | max response [7] -0.625%

C=CCOC(=O)COCCC(C)C
inactive: Potency [1] | Potency [2] | activation [8] -0.312% | max response [9] -5.81% | Potency [4] | outcome [5] | Potency [6] | max response [10] 5.49% | max response [7] -0.0294%

CCc1ccccc1
inactive: Potency [1] | Potency [2] | activation [8] 3.73% | max response [9] -3.6% | Potency [4] | outcome [5] | Potency [6] | max response [10] -7.67% | max response [7] -3.72%

CC/C=C1/OC(=O)c2ccccc21
inactive: Potency [1] | Potency [2] | activation [8] 0.751% | max response [9] -2.48% | Potency [4] | outcome [5] | Potency [6] | max response [10] 4.48% | max response [7] -15.4%

Cc1cccc2ccccc12
inactive: Potency [1] | Potency [2] | activation [8] -0.124% | max response [9] -1.89% | Potency [4] | outcome [5] | Potency [6] | max response [10] -3.61% | max response [7] 1.12%

CCC(C)O (stereo unspecified)
inactive: Potency [1] | Potency [2] | Potency [3] | max response [9] 0.282% | Potency [4] | outcome [5] | Potency [6] | max response [10] -9.02% | max response [7] 5.18%

CC(=O)c1ccccc1[N+](=O)[O-]
inactive: Potency [1] | Potency [2] | Potency [3] | max response [9] -1% | Potency [4] | outcome [5] | Potency [6] | max response [7] 7.31%

C=Cc1ccccn1
inactive: Potency [1] | Potency [2] | Potency [3] | max response [9] 0.108% | Potency [4] | outcome [5] | max response [10] -6.91% | max response [7] 3.38%

O=C(Cl)c1c(Cl)cccc1Cl
inactive: Potency [1] | Potency [2] | activation [8] -1.9% | max response [9] -3.46% | Potency [4] | outcome [5] | Potency [6] | max response [10] 10.8% | max response [7] 0.0079%

COc1ccc(OC)cc1
inactive: Potency [1] | Potency [2] | activation [8] 0.641% | max response [9] -4.92% | Potency [4] | outcome [5] | Potency [6] | max response [7] -1.36%
